Test results taken from PubChem BioAssay (Tox21).
“And” between values parts separate entries of the source, which are not always exact repeats. Identical values can stand only once. Results filed as inconclusive are left out. Where a call stands in place of a potency, no number is given. A structure can be active in one record and inactive in another. The source made the active and inactive calls. Unless noted, calls follow the shape of the dose curve; as a rule, active = well fitted curve in the direction sought with a large enough effect in the repeat runs; inconclusive = weak or mixed curves; inactive = no such curve, though single readings can be large; an effect the other way counts as inactive or inconclusive.

Key:
[1] = qHTS assay to identify aromatase inhibitors - cell viability counter screen (AID 743084); details: MCF-7 aro ERE viability, CellTiter-Fluor, 24 h; series mostly up to 70.3 µM;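 also: cells stimulated with testosterone during compound exposure; nearly all actives have a fitted effect of over 55% in size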; also: potency is read from the fitted curve at half-maximal effect
[2] = biological target: Aryl hydrocarbon receptor (Homo sapiens) (UniProt P35869); test: qHTS assay to identify small molecule that activate the aryl hydrocarbon receptor (AhR) signaling pathway (AID 743085); details: HepG2 AhR-luc (HG2L7.5c1), luciferase, 24 h; series mostly up to 70.3 µM; also: nearly all actives have a fitted effect of over 15% in size; also: potency is read from the fitted curve at half-maximal effect;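 as to activation: HG2L7.5c1 human HepG2 liver cells with stably integrated DRE-driven firefly reporter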
In short: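 HepG2 cells (HG2L7.5c1) stably carrying a firefly luciferase reporter driven by 20 dioxin responsive elements were exposed to compound for 24 h at 37C after a 5 h settling period; luminescence rise (ONE-Glo) indicated activation.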

[3] = biological target: Peroxisome proliferator-activated receptor gamma (Homo sapiens) (UniProt P37231); test: qHTS assay to identify small molecule agonists of the peroxisome proliferator-activated receptor gamma (PPARg) signaling pathway (AID 743094; active = well fitted activation curve with a large enough effect in the signal ratio in the repeat runs, not every such curve was filed as active; the % refers to the signal ratio; also: potency is read from the fitted curve at half-maximal effect); details: HEK293H PPARg-UAS-bla, beta-lactamase FRET ratio, 17 h; series mostly up to 57 µM
In short: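 Agonist activity was taken from a beta-lactamase reporter (FRET substrate, 1 h at room temperature) in HEK293H cells carrying a PPARg UAS-bla construct. Compounds in DMSO were incubated 17 h at 37C after a 5 h cell pre-incubation.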

[4] = qHTS assay to identify small molecule antagonists of the peroxisome proliferator-activated receptor gamma (PPARg) signaling pathway - cell viability counter screen (AID 743194); details: PPARg-bla HEK293H viability, CellTiter-Glo luminescence, 17 h, co-treated with 50 nM rosiglitazone; series mostly up to 62.6 µM; also: nearly all actives have a fitted effect of over 55% in size; also: potency is read from the fitted curve at half-maximal effect
In short: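 PPARg-UAS-bla HEK293H cells were plated, rested 5 h at 37 C, then treated with compounds plus rosiglitazone (50 nM final) for 17 h at 37 C; viability was then read by CellTiter-Glo luminescence after 30 min at room temperature.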

[5] = qHTS assay for small molecule agonists of the antioxidant response element (ARE) signaling pathway (AID 743202; active = well fitted activation curve with a large enough effect in the signal ratio in the repeat runs, not every such curve was filed as active; the % refers to the signal ratio); details: HepG2 ARE-bla reporter, beta-lactamase FRET, 16 h; series mostly up to 73.3 µM
In short: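 Steps: seed ARE-bla HepG2 cells (2,000/well); incubate 5 h at 37 C; add compounds by pin tool; incubate 16 h at 37 C; add FRET substrate; read fluorescence after 2 h at RT.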

[6] = qHTS assay for small molecule activators of the heat shock response signaling pathway - cell viability counter screen (AID 743209); details: HSE-bla HeLa viability, CellTiter-Glo luminescence, 5 h; series mostly up to 62.6 µM; also: nearly all actives have a fitted effect of over 50% in size; also: potency is read from the fitted curve at half-maximal effect
In short: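 Cytotoxicity counter screen run in the same wells as the heat-shock bla reporter assay: HeLa HSE-bla cells, 5 h compound exposure at 37 C, viability read by CellTiter-Glo luminescence.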

[7] = qHTS assay for small molecule activators of the heat shock response signaling pathway (AID 743210; active = well fitted activation curve with a large enough effect in the signal ratio in the repeat runs, with a control signal flat, not every such curve was filed as active; the % refers to the signal ratio;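 also: HeLa cells with beta-lactamase reporter driven by heat shock elements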); details: HeLa HSE-bla reporter, beta-lactamase ratio, 5 h; series mostly up to 62.6 µM
In short: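 Activation of heat shock element-controlled beta-lactamase expression is measured in HeLa cells by LiveBLAzer FRET fluorescence, with compound exposure lasting 5 h at 37 C and substrate loading 2.5 h at room temperature.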

[8] = qHTS assay to identify small molecule agonists of the peroxisome proliferator-activated receptor delta (PPARd) signaling pathway - cell viability counter screen (AID 743211); details: PPARd-bla HEK293H viability, CellTiter-Glo luminescence, 17 h; series mostly up to 62.6 µM; also: nearly all actives have a fitted effect of over 55% in size; also: potency is read from the fitted curve at half-maximal effect
In short: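 PPARd-bla HEK293H cells (UAS-beta-lactamase reporter) were treated with compounds for 17 h at 37 C. Viability was then read in the same wells by CellTiter-Glo luminescence after 30 min at room temperature.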

[9] = biological target: Peroxisome proliferator-activated receptor delta (Homo sapiens) (UniProt Q03181); test: qHTS assay to identify small molecule agonists of the peroxisome proliferator-activated receptor delta (PPARd) signaling pathway (AID 743212; calls by dose curve); details: HEK293H PPARd-UAS-bla, beta-lactamase FRET ratio, 17 h; series mostly up to 62.6 µM
In short: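 Cells expressing a UAS-driven beta-lactamase reporter (PPARd-bla HEK293H) were given test compounds after a 5 h settle and kept at 37 C. Reporter activity was then measured as FRET fluorescence using LiveBLAzer B/G substrate.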

[10] = biological target: Bile acid receptor (Homo sapiens) (UniProt Q96RI1); test: qHTS assay to identify small molecule antagonists of the farnesoid-X-receptor (FXR) signaling pathway (AID 743217; active = well fitted inhibition curve with a large enough effect in the signal ratio in the repeat runs, not every such curve was filed as active; the % refers to the signal ratio); details: HEK293T FXR-UAS-bla, beta-lactamase ratio, CDCA-stimulated, 16 h; series mostly up to 62.6 µM
In short: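 Antagonist mode: chenodeoxycholic acid at 50 uM final stimulates a UAS-driven beta-lactamase reporter in HEK 293T FXR-bla cells during 16 h, 37C compound exposure. Read-out is FRET substrate fluorescence after 2 h at room temperature.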

[11] = biological target: Peroxisome proliferator-activated receptor gamma (Homo sapiens) (UniProt P37231); test: qHTS assay to identify small molecule antagonists of the peroxisome proliferator-activated receptor gamma (PPARg) signaling pathway (AID 743191; calls by dose curve; also: nearly all actives have a fitted effect of over 30% in size; also: potency is read from the fitted curve at half-maximal effect); details: HEK293H PPARg-UAS-bla, beta-lactamase ratio, antagonist, 17 h; series mostly up to 62.6 µM
In short: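 GeneBLAzer PPARg UAS-bla HEK293H cells carrying a UAS-driven beta-lactamase reporter were plated at 3000 cells/well, preincubated 5 h at 37C, then given compound for 17 h at 37C; LiveBLAzer B/G FRET substrate was read after 1 h at room temperature.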

[12] = qHTS assay for small molecule agonists of the antioxidant response element (ARE) signaling pathway - cell viability counter screen (AID 743203; calls by dose curve; also: nearly all actives have a fitted effect of over 55% in size; also: potency is read from the fitted curve at half-maximal effect); details: ARE-bla HepG2 viability, CellTiter-Glo luminescence, 16 h; series mostly up to 73.3 µM
In short: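 Viability counter screen: CellTiter-Glo luminescence, read after 30 min at room temperature, in ARE-bla HepG2 wells. Compound exposure lasted 16 h at 37C/5% CO2, following a 5 h pre-incubation of the cells after plating.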

[13] = qHTS assay to identify small molecule antagonists of the peroxisome proliferator-activated receptor delta (PPARd) signaling pathway - cell viability counter screen (AID 743213); details: PPARd-bla HEK293H viability, CellTiter-Glo luminescence, 17 h; series mostly up to 62 µM; also: nearly all actives have a fitted effect of over 50% in size; also: potency is read from the fitted curve at half-maximal effect
In short: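 PPARd-bla HEK293H cells were treated with compounds plus agonist L165041 (300 nM final) for 17 h at 37 C. Viability was then read in the same wells by CellTiter-Glo luminescence after 30 min at room temperature.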

[14] = qHTS assay to identify small molecule agonists of the farnesoid-X-receptor (FXR) signaling pathway - cell viability counter screen (AID 743218); details: FXR-bla HEK293T viability, CellTiter-Glo luminescence, 16 h; series mostly up to 62.6 µM; also: nearly all actives have a fitted effect of over 45% in size; also: potency is read from the fitted curve at half-maximal effect
In short: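 Viability counter screen in the same wells: CellTiter-Glo luminescence, 30 min room-temperature incubation, measured after the beta-lactamase read. Cells were GeneBLAzer FXR-UAS-bla HEK 293T, compound-treated 16 h at 37C.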

[15] = qHTS assay to identify small molecule antagonists of the farnesoid-X-receptor (FXR) signaling pathway - cell viability counter screen (AID 743221; active = well fitted cell-killing curve with a large enough effect in the repeat runs, not every such curve was filed as active; also: nearly all actives have a fitted effect of over 50% in size; also: potency is read from the fitted curve at half-maximal effect); details: FXR-bla HEK293T viability, CellTiter-Glo luminescence, 16 h; series mostly up to 62.6 µM
In short: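 FXR-UAS-bla HEK 293T cells were treated with test compounds plus chenodeoxycholic acid (50 uM final) for 16 h at 37 C. Cell viability in the same wells was then read as CellTiter-Glo luminescence after 30 min at room temperature.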

[16] = biological target: Vitamin D3 receptor (Homo sapiens) (UniProt P11473); test: qHTS assay to identify small molecule antagonists of the vitamin D receptor (VDR) signaling pathway (AID 743223; active = well fitted inhibition curve with a large enough effect in the signal ratio in the repeat runs, not every such curve was filed as active; the % refers to the signal ratio); details: VDR-UAS-bla HEK293T, beta-lactamase FRET ratio, 16 h; series mostly up to 61 µM
In short: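 VDR-bla cells were plated, incubated 4 h at 37C, then given compound and 1alpha,25-dihydroxyvitamin D3 (3 nM final). After 16 h at 37C, LiveBLAzer B/G FRET substrate was added for 2 h at room temperature and fluorescence read.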

[17] = biological target: Peroxisome proliferator-activated receptor delta (Homo sapiens) (UniProt Q03181); test: qHTS assay to identify small molecule antagonists of the peroxisome proliferator-activated receptor delta (PPARd) signaling pathway (AID 743215; active = well fitted inhibition curve with a large enough effect in the signal ratio in the repeat runs, not every such curve was filed as active; the % refers to the signal ratio;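 also: cells stimulated with agonist L165041 at 300 nM final during compound exposure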); details: HEK293H PPARd-UAS-bla, beta-lactamase FRET ratio, antagonist, 17 h; series mostly up to 62 µM
In short: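 Agonist L165041 (300 nM final) added with compound to PPARd-bla HEK293H UAS-bla reporter cells; 17 h incubation at 37 C. Read-out: LiveBLAzer FRET substrate, 2 h at room temperature, fluorescence intensity.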

[18] = biological target: Bile acid receptor (Homo sapiens) (UniProt Q96RI1); test: qHTS assay to identify small molecule agonists of the farnesoid-X-receptor (FXR) signaling pathway (AID 743220; active = well fitted activation curve with a large enough effect in the signal ratio in the repeat runs, not every such curve was filed as active; the % refers to the signal ratio); details: HEK293T FXR-UAS-bla, beta-lactamase FRET ratio, 16 h; series mostly up to 62.6 µM
In short: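 FXR-UAS-bla HEK 293T cells carrying a UAS-driven beta-lactamase reporter were plated for 5 h at 37C/5% CO2, then exposed to DMSO-dissolved Tox21 10K compounds for 16 h at 37C. A LiveBLAzer B/G FRET substrate was loaded for 2 h at room temperature before fluorescence reading.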

[19] = biological target: Vitamin D3 receptor (Homo sapiens) (UniProt P11473); test: qHTS assay to identify small molecule agonists of the vitamin D receptor (VDR) signaling pathway (AID 743222; calls by dose curve); details: HEK293T VDR-UAS-bla, beta-lactamase FRET ratio, 16 h; series mostly up to 63.5 µM
In short: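 Agonist mode, beta-lactamase reporter: fluorescence from LiveBLAzer B/G FRET substrate (2 h, room temperature) read after 16 h compound treatment at 37 C of VDR-bla cells, which were pre-incubated 4 h after seeding.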

[20] = qHTS assay to identify small molecule that activate the aryl hydrocarbon receptor (AhR) signaling pathway - cell viability counter screen (AID 743086); details: HepG2-AhR-luc viability, CellTiter-Fluor, 24 h; series mostly up to 70.3 µM;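 also: HepG2 liver cells carrying the AhR DRE luciferase reporter; nearly all actives have a fitted effect of over 45% in size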
In short: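 HepG2-AhR-luc (HG2L7.5c1) cells, 4000/well, were preincubated 5 h at 37C, exposed to compound in qHTS format for 24 hr at 37C, then given CellTiter-Fluor for 30 min; viability was read as fluorescence in the reporter wells.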

Bile acid receptor (Homo sapiens), sequence (Q96RI1 whole entry, looked up): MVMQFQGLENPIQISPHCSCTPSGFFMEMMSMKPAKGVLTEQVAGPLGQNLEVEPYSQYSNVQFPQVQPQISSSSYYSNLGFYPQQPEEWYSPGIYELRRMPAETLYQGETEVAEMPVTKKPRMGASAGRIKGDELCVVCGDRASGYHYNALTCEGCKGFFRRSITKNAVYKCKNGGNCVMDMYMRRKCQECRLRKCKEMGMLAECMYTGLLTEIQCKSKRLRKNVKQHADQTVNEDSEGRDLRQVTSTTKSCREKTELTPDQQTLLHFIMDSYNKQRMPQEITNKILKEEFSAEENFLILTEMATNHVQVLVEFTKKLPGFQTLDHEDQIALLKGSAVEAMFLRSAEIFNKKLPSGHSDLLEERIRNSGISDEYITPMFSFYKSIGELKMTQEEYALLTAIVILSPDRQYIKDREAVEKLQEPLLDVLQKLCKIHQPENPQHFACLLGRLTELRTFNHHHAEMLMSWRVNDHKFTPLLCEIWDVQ
Aryl hydrocarbon receptor (Homo sapiens), sequence (P35869 whole entry, looked up): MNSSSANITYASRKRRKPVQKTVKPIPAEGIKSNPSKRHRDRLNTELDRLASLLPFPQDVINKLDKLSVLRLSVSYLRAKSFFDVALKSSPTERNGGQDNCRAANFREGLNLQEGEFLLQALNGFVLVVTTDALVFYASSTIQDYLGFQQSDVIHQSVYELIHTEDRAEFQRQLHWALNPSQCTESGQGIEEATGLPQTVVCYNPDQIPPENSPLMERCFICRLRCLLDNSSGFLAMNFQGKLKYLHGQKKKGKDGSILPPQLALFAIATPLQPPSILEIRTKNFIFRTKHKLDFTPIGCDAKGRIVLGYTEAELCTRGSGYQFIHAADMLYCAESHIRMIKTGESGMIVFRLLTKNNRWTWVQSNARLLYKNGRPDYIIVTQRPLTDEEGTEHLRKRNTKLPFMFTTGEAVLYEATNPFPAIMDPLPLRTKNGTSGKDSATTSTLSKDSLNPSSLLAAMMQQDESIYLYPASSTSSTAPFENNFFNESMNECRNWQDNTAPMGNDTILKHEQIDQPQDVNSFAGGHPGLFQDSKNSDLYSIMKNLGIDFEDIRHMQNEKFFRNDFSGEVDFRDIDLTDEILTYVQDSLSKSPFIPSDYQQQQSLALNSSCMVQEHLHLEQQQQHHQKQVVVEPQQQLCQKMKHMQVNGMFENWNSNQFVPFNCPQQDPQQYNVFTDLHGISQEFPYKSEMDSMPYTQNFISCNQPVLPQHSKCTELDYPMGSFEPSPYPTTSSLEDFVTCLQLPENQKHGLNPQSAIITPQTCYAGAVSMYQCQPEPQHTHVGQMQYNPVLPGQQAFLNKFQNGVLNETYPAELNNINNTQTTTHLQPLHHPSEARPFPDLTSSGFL
Peroxisome proliferator-activated receptor delta (Homo sapiens), sequence (Q03181 whole entry, looked up): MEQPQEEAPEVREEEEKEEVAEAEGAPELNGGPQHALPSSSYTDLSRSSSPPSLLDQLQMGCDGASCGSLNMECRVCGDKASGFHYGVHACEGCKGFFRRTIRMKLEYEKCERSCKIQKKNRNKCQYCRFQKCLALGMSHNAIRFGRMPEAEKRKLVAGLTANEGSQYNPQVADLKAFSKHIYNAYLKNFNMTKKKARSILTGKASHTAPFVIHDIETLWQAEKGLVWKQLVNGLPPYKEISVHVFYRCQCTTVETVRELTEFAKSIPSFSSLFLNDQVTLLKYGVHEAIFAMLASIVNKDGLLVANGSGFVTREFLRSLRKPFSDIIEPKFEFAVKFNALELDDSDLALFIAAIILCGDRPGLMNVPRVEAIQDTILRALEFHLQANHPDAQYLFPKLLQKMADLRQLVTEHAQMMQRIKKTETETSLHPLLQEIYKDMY
Peroxisome proliferator-activated receptor gamma (Homo sapiens), sequence (P37231 whole entry, looked up): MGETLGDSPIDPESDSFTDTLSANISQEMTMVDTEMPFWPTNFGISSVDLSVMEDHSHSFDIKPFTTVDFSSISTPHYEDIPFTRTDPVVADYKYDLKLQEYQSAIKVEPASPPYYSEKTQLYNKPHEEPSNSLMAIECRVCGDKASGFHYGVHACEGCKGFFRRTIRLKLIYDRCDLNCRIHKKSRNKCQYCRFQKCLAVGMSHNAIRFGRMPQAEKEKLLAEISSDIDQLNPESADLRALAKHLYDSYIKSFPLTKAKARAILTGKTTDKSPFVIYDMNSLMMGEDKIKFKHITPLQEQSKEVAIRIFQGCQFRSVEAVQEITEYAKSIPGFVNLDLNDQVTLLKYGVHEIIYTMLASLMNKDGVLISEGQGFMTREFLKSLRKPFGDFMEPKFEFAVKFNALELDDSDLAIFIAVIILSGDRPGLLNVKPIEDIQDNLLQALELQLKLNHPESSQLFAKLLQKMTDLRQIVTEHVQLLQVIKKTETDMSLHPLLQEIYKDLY
Vitamin D3 receptor (Homo sapiens), sequence (P11473 whole entry, looked up): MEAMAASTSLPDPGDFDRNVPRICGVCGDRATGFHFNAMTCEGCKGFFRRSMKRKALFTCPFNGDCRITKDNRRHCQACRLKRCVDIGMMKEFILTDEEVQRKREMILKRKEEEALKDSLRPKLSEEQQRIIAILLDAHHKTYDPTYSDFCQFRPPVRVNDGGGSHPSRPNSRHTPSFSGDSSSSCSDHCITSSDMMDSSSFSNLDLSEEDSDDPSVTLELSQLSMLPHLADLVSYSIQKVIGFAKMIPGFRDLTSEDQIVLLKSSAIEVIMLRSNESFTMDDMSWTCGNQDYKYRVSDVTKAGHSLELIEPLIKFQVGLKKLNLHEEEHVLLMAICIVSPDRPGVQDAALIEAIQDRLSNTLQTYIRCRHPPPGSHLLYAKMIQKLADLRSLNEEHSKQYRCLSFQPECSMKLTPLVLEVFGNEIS

SMILES	Potency [1]	Potency [2]	Potency [3]	Potency [4]	Potency [5]	Potency [6]	Potency [7]	Potency [8]	outcome [9]	Potency [10]	Potency [11]	Potency [12]	Potency [13]	Potency [14]	Potency [15]	outcome [16]	Potency [17]	outcome [18]	outcome [19]	Potency [20]
CC(=O)Oc1ccccc1C(=O)Nc1ncc([N+](=O)[O-])s1	22.1 µM (active)	10.6 µM (active) and inactive	inactive	1.58 µM (active) and 5.31 µM (active)	inactive	1.19 µM (active)	inactive	inactive	inactive	inactive										
CNCCCC12CCC(c3ccccc31)c1ccccc12	inactive and 54.5 µM (active)	inactive	inactive			inactive	inactive	17.4 µM (active) and 29.8 µM (active)	inactive		13.3 µM (active)	19.3 µM (active)	9.77 µM (active) and 16.8 µM (active)	19.5 µM (active) and inactive	38.9 µM (active)	inactive				
CC(C(=O)O)c1cccc(C(=O)c2ccccc2)c1 (stereo unspecified)	inactive	inactive	inactive			inactive		inactive	inactive		inactive	inactive	inactive	inactive	inactive		inactive			
COC(=O)CCC(=O)OC	inactive		inactive	inactive		inactive		inactive	inactive	inactive	inactive	inactive	inactive	inactive	inactive	inactive	inactive	inactive	inactive	
c1ccc2sc(SSN3CCOCC3)nc2c1	6.84 µM (active)	30.6 µM (active)	5.48 µM (active)			inactive		15.5 µM (active)		inactive			inactive	inactive	inactive	inactive		inactive		
Oc1ccc(O)cc1	inactive and 54.2 µM (active)			inactive		inactive	inactive	inactive	inactive			inactive	inactive	inactive	inactive					
O=C(c1ccccc1)c1ccccc1O	inactive		inactive		inactive	inactive		inactive			inactive	inactive	inactive	inactive	inactive	inactive			inactive	inactive
CN(C)CCC=C1c2ccccc2CCc2ccccc21	inactive	inactive				inactive	inactive	43.7 µM (active) and 38.9 µM (active) and 29.8 µM (active)	inactive	inactive	inactive	inactive	24.5 µM (active)	49 µM (active) and 19.5 µM (active)	43.7 µM (active) and 29.8 µM (active)	inactive		inactive	inactive	
COc1c(Cl)c(Cl)c(Cl)c(Cl)c1Cl	inactive	inactive		inactive	inactive	inactive		inactive		inactive		inactive	inactive	inactive	inactive			inactive		
OC[C@H]1O[C@@H]2O[C@H]3[C@H](O)[C@@H](O)[C@@H](O[C@H]4[C@H](O)[C@@H](O)[C@@H](O[C@H]5[C@H](O)[C@@H](O)[C@@H](O[C@H]6[C@H](O)[C@@H](O)[C@@H](O[C@H]7[C@H](O)[C@@H](O)[C@@H](O[C@H]8[C@H](O)[C@@H](O)[C@@H](O[C@H]1[C@H](O)[C@H]2O)O[C@@H]8CO)O[C@@H]7CO)O[C@@H]6CO)O[C@@H]5CO)O[C@@H]4CO)O[C@@H]3CO				inactive		inactive	inactive	inactive				inactive	inactive	inactive	inactive					
CCCCC(CC)COC(=O)c1ccc(N(C)C)cc1 (stereo unspecified)	inactive	inactive and 27.3 µM (active)	inactive			inactive	inactive	inactive	inactive		inactive	inactive	inactive	inactive	inactive	inactive	inactive	inactive	inactive	
c1ccc2c(c1)Oc1ccccc1S2	inactive					inactive		inactive	inactive			inactive	inactive	inactive	inactive	inactive			inactive	
